The supplement of paper PMC10732440
± gives the standard deviation of the averaged measurements.

Tested on: Caenorhabditis elegans N2 infected with Nematocida parisii ERTm1
Assay: progeny production relative to DMSO uninfected control; higher = more progeny despite microsporidia infection (inhibition of infection with low host toxicity)
Conditions: infection time 6 days; 40 µM
Procedure: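 Bleach-synchronised C. elegans N2 L1 larvae (100 per well) were grown in 96-well plates in K-medium with 5x E. coli OP50 and 15,000 N. parisii spores/uL, plus Pandemic Response Box compound at 100 uM or 40 uM (1% DMSO), for 6 days at 21 C with shaking. Worms were stained with Rose Bengal, scanned on a flatbed scanner and counted with WorMachine. Progeny production is given as % of the DMSO uninfected control (triplicate wells), so higher values mean the compound restores progeny despite infection.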

Structure (SMILES)	progeny production [%]
CC1CCc2c(N3CCC(O)CC3)c(F)cc3c(=O)c(C(=O)O)cn1c23 (stereo not given)	8.47 ± 4.4
COc1ccc(CNC(=O)C(NS(=O)(=O)c2ccc3nc(C)sc3c2)C(C)C)cc1 (stereo not given)	4.14 ± 1.6
CCCCCc1ccc(C(=O)NCCn2cc(CCCCCc3c[nH]c(N)n3)nn2)cc1	8.32 ± 7.4
COCCn1cnc2c(O)nc(Nc3ccccc3)nc21	8.43 ± 4.5
N=c1n(CCN2CCCCC2)c2ccccc2n1CC(O)COc1ccc(Cl)cc1Cl (stereo not given)	5.53 ± 1.7
N#CCN1C(=O)COc2cc(F)c(N3C(=O)c4ccccc4C3=O)cc21	3.98 ± 0.99
O=P(O)(O)C(CCCc1cccc(Oc2ccccc2)c1)S(=O)(=O)O (stereo not given)	5.45 ± 0.36
CCOC(=O)/C=C/[C@H](C[C@@H]1CCNC1=O)NC(=O)[C@@H](CC(=O)[C@@H](NC(=O)c1cc(C)on1)C(C)C)Cc1ccc(F)cc1	3.79 ± 1.2
COC(=O)Nc1nc2cc(Sc3ccccc3)ccc2[nH]1	7.64 ± 3.1
Cc1c(F)cccc1NC(=O)Nc1ccc(Cl)c(S(=O)(=O)[C@H]2CCCNC2)c1O	8.9 ± 1.8
O=C(NCc1ncc(C(F)(F)F)cc1Cl)c1c(Cl)cccc1Cl	3.33 ± 0.85
NC(=S)N/N=C/c1ncccc1N	8.43 ± 4.5
CC(=O)O[C@H]1C[C@@]2(C)[C@@H](C[C@@H](O)[C@H]3[C@@]4(C)CC[C@@H](O)[C@@H](C)[C@@H]4CC[C@@]32C)/C1=C(\CCC=C(C)C)C(=O)O	6.24 ± 2.3
CC[N+]1(C/C2=C/CCCCCC2)CCC(NC(=O)C2c3cc(Cl)ccc3Oc3ccc(Cl)cc32)CC1 (stereo not given)	3.01 ± 1.9
CCOc1ccc(/C=N/NC(=O)C2CC2c2ccc(C(C)(C)C)cc2)cc1OCC (stereo not given)	5.73 ± 4.8
CC#C[C@]1(O)CC[C@H]2[C@@H]3CCC4=CC(=O)CCC4=C3[C@@H](c3ccc(N(C)C)cc3)C[C@@]21C	4.64 ± 1.1
C[C@@H](c1nc(-c2ccc(C#N)cc2)cs1)[C@](O)(Cn1cncn1)c1ccc(F)cc1F	5.04 ± 1.2
CCCNc1ccc(S(=O)(=O)Nc2cc(C)on2)cc1	3.09 ± 1.4
CC(C)/N=c1\cc2n(-c3ccc(Cl)cc3)c3ccccc3nc-2cc1Nc1ccc(Cl)cc1	5.08 ± 1.9
CN(C)CC(=O)Nc1ccc2[nH]c(=O)c3ccccc3c2c1	3.86 ± 0.4

Same assay, conditions: infection time 6 days; 100 µM

Structure (SMILES)	progeny production [%]
CC1CCc2c(N3CCC(O)CC3)c(F)cc3c(=O)c(C(=O)O)cn1c23 (stereo not given)	11 ± 2.9
COc1ccc(CNC(=O)C(NS(=O)(=O)c2ccc3nc(C)sc3c2)C(C)C)cc1 (stereo not given)	6.87 ± 4
CCCCCc1ccc(C(=O)NCCn2cc(CCCCCc3c[nH]c(N)n3)nn2)cc1	2.61 ± 1.4
COCCn1cnc2c(O)nc(Nc3ccccc3)nc21	17.6 ± 6.1
N=c1n(CCN2CCCCC2)c2ccccc2n1CC(O)COc1ccc(Cl)cc1Cl (stereo not given)	9.49 ± 8.7
N#CCN1C(=O)COc2cc(F)c(N3C(=O)c4ccccc4C3=O)cc21	15.2 ± 12
O=P(O)(O)C(CCCc1cccc(Oc2ccccc2)c1)S(=O)(=O)O (stereo not given)	8.22 ± 4.1
CCOC(=O)/C=C/[C@H](C[C@@H]1CCNC1=O)NC(=O)[C@@H](CC(=O)[C@@H](NC(=O)c1cc(C)on1)C(C)C)Cc1ccc(F)cc1	8.56 ± 4.7
COC(=O)Nc1nc2cc(Sc3ccccc3)ccc2[nH]1	29.3 ± 18
Cc1c(F)cccc1NC(=O)Nc1ccc(Cl)c(S(=O)(=O)[C@H]2CCCNC2)c1O	13 ± 5.7
O=C(NCc1ncc(C(F)(F)F)cc1Cl)c1c(Cl)cccc1Cl	8.17 ± 5.4
NC(=S)N/N=C/c1ncccc1N	18.8 ± 12
CC(=O)O[C@H]1C[C@@]2(C)[C@@H](C[C@@H](O)[C@H]3[C@@]4(C)CC[C@@H](O)[C@@H](C)[C@@H]4CC[C@@]32C)/C1=C(\CCC=C(C)C)C(=O)O	16.9 ± 9.1
CC[N+]1(C/C2=C/CCCCCC2)CCC(NC(=O)C2c3cc(Cl)ccc3Oc3ccc(Cl)cc32)CC1 (stereo not given)	2.8 ± 2.2
CCOc1ccc(/C=N/NC(=O)C2CC2c2ccc(C(C)(C)C)cc2)cc1OCC (stereo not given)	12 ± 7.9
CC#C[C@]1(O)CC[C@H]2[C@@H]3CCC4=CC(=O)CCC4=C3[C@@H](c3ccc(N(C)C)cc3)C[C@@]21C	14.9 ± 4.7
C[C@@H](c1nc(-c2ccc(C#N)cc2)cs1)[C@](O)(Cn1cncn1)c1ccc(F)cc1F	14.7 ± 10
CCCNc1ccc(S(=O)(=O)Nc2cc(C)on2)cc1	14 ± 3.8
CC(C)/N=c1\cc2n(-c3ccc(Cl)cc3)c3ccccc3nc-2cc1Nc1ccc(Cl)cc1	9.5 ± 7.2
CN(C)CC(=O)Nc1ccc2[nH]c(=O)c3ccccc3c2c1	14.1 ± 5
